HSF1 activator = increases HSF-1 driven luciferase reporter signal; NIH3T3-HGL HSF-1 luciferase reporter, MG132, 8 h; 100% = twice DMSO control signal; activation, % at 9 µM; actives 1.7% (n = 300,000); AID 504408;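 active = mean replicate activation of at least 50% with a set share of replicates each reaching 50%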
AHR activator = activates the human aryl hydrocarbon receptor; P35869; AHR-responsive luciferase reporter cells, luminescence; activation, % at 5 µM; actives 2.5% (n = 320,000); in the data active = activation above about 47%
HSF1 inh = HSF1 inhibition. NIH3T3-HGL HSE-luciferase, MG132-induced, luminescence 8 h; stronger effect = lower value. actives 0.77% (n = 300,000). activity change, negative = inhibition, % at 7.5 µM (by protocol). AID 2098;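 active = more than half of replicate wells show activity change below -50%, luminescence cut by over half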;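 note: luciferase reports HSF-1 transcriptional activity via heat shock element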
NR0B1 inh = NR0B1 (DAX1) inhibition; HEK293 Gal4-DAX1 luciferase reporter, luminescence; inhibition, % at 6.75 µM; actives 0.99% (n = 340,000);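 active = inhibition above the mean over all tested compounds plus 3 SD, cut at about 4.2% in these data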;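 note: inhibition shows as a rise in luminescence from relieved DAX1 repression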
Target sequence (P51843 207-470 limits assumed): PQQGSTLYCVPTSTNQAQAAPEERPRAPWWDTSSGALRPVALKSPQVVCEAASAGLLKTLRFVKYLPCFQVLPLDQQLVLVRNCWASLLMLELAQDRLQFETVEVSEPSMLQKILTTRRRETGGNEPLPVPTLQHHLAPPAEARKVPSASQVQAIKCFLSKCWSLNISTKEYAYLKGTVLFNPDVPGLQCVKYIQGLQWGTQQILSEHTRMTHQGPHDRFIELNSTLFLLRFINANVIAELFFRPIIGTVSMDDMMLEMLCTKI
GAA850 FXN act = activators of GAA850 frataxin (FXN) promoter. HEK293 lucGAA850 FXN promoter luciferase reporter, 24 h; percent of 10 µM SAHA response. AID 540364. activation, % at 6 µM. actives 0.56% (n = 360,000);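 active = activation above the average of all compounds screened plus 3 SD, cutoff fixed separately per campaign, cut at about 7.5% in these data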
AHR act cf = human AHR activation, confirmation. shares compounds with AHR activator. human cells, AHR-responsive luciferase reporter, luminescence. activation, % at 9 µM. actives 87% (n = 2,300). AID 2845; in the data active = activation above about 49%;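 note: HepG2 hepatoma cells carrying a DRE-driven firefly luciferase reporter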
PXR counter = PXR activation, counter-screen for AHR activators | activation, % at 11.6 µM | actives 88% (n = 2,300) | shares compounds with AHR activator | AID 434939 | cell-based PXR reporter, luciferase luminescence; in the data active = activation above about 11%;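 note: human hepatoma DPX-2 cells expressing full-length human PXR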
Each line names hits and unclear results; the compound was inactive in the other large screens (follow-up assays come after a bar, where shown). Rows were chosen to be rich in hits. Some 5.4% of all compounds tested hit in one or more screens of this group.

Cc1nc2ccccc2c(=O)n1NC(=O)/C=C/c1ccc(Br)cc1	none
COc1ccc(S(=O)(=O)Nc2cc3c(C(C)=O)c(C)oc3c3ccccc23)cc1	AHR activator 92 | AHR act cf 76 | PXR counter 255
S=C(N/N=C/c1ccccc1Cl)Nc1cccc(Cl)c1Cl	AHR activator 118 | AHR act cf 103 | PXR counter 30
O=C1Nc2ccccc2/C1=C/c1ccccc1F	AHR activator 94 | AHR act cf 93 | PXR counter 17
NC(=O)N1CCC2(CC1)NC(=O)N(c1ccccc1)N2	none
O=C(CCN1C(=O)c2ccc([N+](=O)[O-])cc2C1=O)Nc1ccccc1C(=O)O	none
Fc1cc(Br)ccc1Nc1nc2ccccc2n2nnnc12	AHR activator 131 | AHR act cf 125 | PXR counter 28
CCCCNc1c(-c2ccc(OC)c(SC3CCCCC3)c2)nc2cc(C)ccn12	none
O=C(CN1C2=NCCN2c2ccccc21)c1ccc2c(c1)OCO2	none
CCCn1c(O)c(N=NC(=O)c2ccco2)c2ccccc21	AHR activator 87, HSF1 inh -55 | AHR act cf 88 | PXR counter 50
CC1(C)Cc2c(c(N3CCOCC3)nc3sc(C(N)=O)c(N)c23)CO1	none
CCOC(=O)CNC(=O)N1CCCC(Cc2ccccc2)(C(=O)OCC)C1 (stereo unspecified)	none
O=C(Nc1ccccc1N1CCN(C(=O)c2ccc(Cl)cc2)CC1)c1cccc([N+](=O)[O-])c1	HSF1 activator 71, AHR activator 127 | AHR act cf 102 | PXR counter 87
CC(C)(C=O)C1=CC(=O)c2ccccc2C1=O	AHR activator 83 (no result: HSF1 activator, HSF1 inh) | AHR act cf 112 | PXR counter 26
Nc1cc(=O)[nH]c(=O)n1CCCc1ccccc1	none
C=CCOC(=O)c1c(C)nc2cc3c(cc2c1C)OCO3	AHR activator 108 | AHR act cf 56 | PXR counter 53
COc1cc2c(cc1OC)-c1cc(Nc3ccc(C(=O)O)cc3)nc(=O)n1CC2	none
Cc1ccc(/C=N/Nc2nc3ccccc3s2)o1	AHR activator 111 | AHR act cf 113 | PXR counter 14
O=C(CSc1nc2scc(-c3ccccc3)c2c(=O)[nH]1)NC1CCCCC1	none (no result: NR0B1 inh, GAA850 FXN act)
Cc1ccc(NS(=O)(=O)c2ccc(OCC(=O)NCc3ccncc3)cc2)cc1	none
N=c1n(CCN2CCOCC2)c2ccccc2n1CC(=O)c1cccc([N+](=O)[O-])c1	AHR activator 134 | AHR act cf 148 | PXR counter 87
CCCCCOC(=O)Nc1nnc(CCCCC)s1	none
Cn1nc(C(=O)Nc2nc3ccccc3[nH]2)c2ccccc2c1=O	AHR activator 98 | AHR act cf 73 | PXR counter 19
CC1Oc2ccccc2N(CC(=O)NCCN2CCOCC2)C1=O (stereo unspecified)	none
CCN(CC)Cc1c(O)ccc2c(=O)c(-c3ccc(Cl)cc3)coc12	none
O=C(NNC(=O)c1sccc1-n1cccc1)c1ccc(Cl)cc1	AHR activator 90 | AHR act cf 100 | PXR counter 28
Cn1c(C(O)c2ccc(Cl)cc2)nc(Cl)c1Cl (stereo unspecified)	AHR activator 88 | AHR act cf 114 | PXR counter 71
COc1ccc(-c2coc3cc(OC)cc(OC)c3c2=O)cc1	AHR activator 93 | AHR act cf 132 | PXR counter 26
COc1cccc(C2CCCN2Cc2nc(-c3cnccn3)no2)c1 (stereo unspecified)	none
Oc1ccccc1C1=NN(c2ccccc2)C(c2ccc(F)cc2)C1 (stereo unspecified)	none (no result: AHR activator)
CCOC(=O)c1ccc(NC(=O)NCc2cccnc2)cc1	none
Cc1cc(C)nc(NC(=O)c2cc(-c3ccc4c(c3)OCO4)nc3ccccc23)c1	AHR activator 89 | AHR act cf 78 | PXR counter 44
Clc1cc(Cl)c2nc(N3CCCC3)sc2c1	AHR activator 88 | AHR act cf 95 | PXR counter 28
COc1ccccc1OCCSc1nc2ccccc2n1CC(=O)O	none (no result: HSF1 activator, AHR activator, HSF1 inh)

Assay outcomes from PubChem BioAssay.
